PubChem BioAssay (NCATS)
Inconclusive results are not listed. The source made the active and inactive calls. Calls follow the shape of the dose curve; as a rule, active = well fitted activation curve with a large enough effect; inconclusive = small, poorly fitted or top-dose-only effect; inactive = no such curve, though single readings can be large or run the other way.

What follows are compounds tested against Rap guanine nucleotide exchange factor 3 (Homo sapiens) (UniProt O95398) (assay: Confirmatory qHTS for agonist of cAMP-regulated guanine nucleotide exchange factor 3 (EPAC1) (AID 1645881;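 also: EPAC1 catalysed release of BODIPY-GDP from Rap1B seen as fluorescence loss; 100% = effect of cAMP agonist control; nearly all actives have a fitted effect of over 75% in size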)). Details: EPAC1 Rap1B BODIPY-GDP exchange fluorescence; series mostly up to 154 µM.
Sequence of Rap guanine nucleotide exchange factor 3 (Homo sapiens) (O95398 whole entry, looked up): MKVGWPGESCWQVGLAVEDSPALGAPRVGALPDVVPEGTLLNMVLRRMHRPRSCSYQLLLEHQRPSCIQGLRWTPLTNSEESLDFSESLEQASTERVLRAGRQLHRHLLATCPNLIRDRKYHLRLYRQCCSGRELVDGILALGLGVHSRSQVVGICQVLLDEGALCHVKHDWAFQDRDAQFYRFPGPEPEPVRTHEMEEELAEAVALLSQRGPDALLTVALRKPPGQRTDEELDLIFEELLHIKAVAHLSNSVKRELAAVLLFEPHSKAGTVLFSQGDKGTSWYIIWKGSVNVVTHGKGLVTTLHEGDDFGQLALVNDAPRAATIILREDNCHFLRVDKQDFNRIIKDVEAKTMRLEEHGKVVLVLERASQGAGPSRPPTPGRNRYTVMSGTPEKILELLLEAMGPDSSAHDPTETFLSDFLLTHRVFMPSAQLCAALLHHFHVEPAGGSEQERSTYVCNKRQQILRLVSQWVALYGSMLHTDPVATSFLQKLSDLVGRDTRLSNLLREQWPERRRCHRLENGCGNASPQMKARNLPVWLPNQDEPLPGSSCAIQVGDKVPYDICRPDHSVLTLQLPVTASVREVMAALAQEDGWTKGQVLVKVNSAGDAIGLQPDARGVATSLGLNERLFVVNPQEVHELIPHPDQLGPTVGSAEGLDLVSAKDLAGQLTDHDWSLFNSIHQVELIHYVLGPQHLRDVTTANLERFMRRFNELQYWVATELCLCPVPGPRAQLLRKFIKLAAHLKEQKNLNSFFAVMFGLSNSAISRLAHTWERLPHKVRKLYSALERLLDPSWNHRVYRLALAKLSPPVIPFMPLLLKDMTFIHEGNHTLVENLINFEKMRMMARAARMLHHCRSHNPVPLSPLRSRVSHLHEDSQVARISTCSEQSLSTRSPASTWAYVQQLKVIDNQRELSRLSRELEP

Potency, inactive:
Cc1cc(NC2=CC(=O)C(=O)c3ccccc32)no1
Cc1cc(C)c(Cn2cnc3ccccc32)c(C)c1
CCN1CCN(c2ccc(S(=O)(=O)N3CCCCC3)cc2NC(=O)c2ccc([N+](=O)[O-])s2)CC1
Nc1ccc(S(=O)(=O)Nc2nccs2)cc1N=Nc1ccccc1[N+](=O)[O-]
Cc1cc(NC(=O)CS(=O)(=O)c2cn(Cc3cccc(Br)c3)c3ccccc23)no1
O=C(O)c1ccc(N=N/C(=N\Nc2ccc(C(=O)O)cc2)c2ccccc2)cc1
COc1ccc(CCN2C(=O)CSC2=Nc2ccc(C(C)C)cc2)cc1OC
CC(=O)C1=CCC(c2ccccc2Cl)N(S(=O)(=O)c2ccc(C)cc2)C1 (stereo not given)
CCOC(=O)C1=C(C)N=c2s/c(=C/c3ccc(OCC(=O)O)cc3)c(=O)n2C1c1ccc(F)cc1 (stereo not given)
CN(C)c1ccc(-c2[nH][nH]c(=O)c2NC(=O)c2ccc3ccccc3n2)cc1
CC(C)n1nccc1N(Cc1ccc(Cl)cc1)S(=O)(=O)c1ccccc1
Cc1ccc(S(=O)(=O)/N=C2\C=C(NS(=O)(=O)c3ccccc3)C(=O)c3ccccc32)c(C)c1
CCN(CC1COc2ccccc2O1)C(=O)CN1C(=O)NC(C)(c2ccc(C)cc2)C1=O (stereo not given)
CCCCN(CCCC)C1=Nc2ccccc2N/C1=C(/C#N)C(=O)OCC
Cc1ccc(/C=C2/SC(=S)N(c3ccc(S(=O)(=O)Nc4nccs4)cc3)C2=O)cc1
COc1ccc(-c2nn3c(-c4cccc(C)c4)nnc3s2)cc1OC
Cc1ccccc1C(=O)Nc1ccccc1N1CCCCC1
CN(CC(=O)Nc1ccc(F)cc1)C(=O)c1cc(-c2ccco2)nc2ccccc12
Clc1cccc(-c2nc3ccc(Cl)cn3c2Cc2ccsc2)c1
Cc1ccc(SCc2cc(=O)c3c(=O)n(-c4ccccc4)[nH]c3[nH]2)cc1
CCCCC1CC2=C(C(=O)OC(C)(C)O2)C(c2ccc(Cl)cc2)O1 (stereo not given)
Cc1ccc(CN(Cc2ccco2)C(=O)c2ccccc2Br)o1
Cc1oc2ccc(O)c(CN3CCCCC3)c2c1C(=O)Nc1cccc(C(F)(F)F)c1
COc1cc(NC(=O)c2ccccc2NS(=O)(=O)c2ccc(Cl)s2)cc(OC)c1
C#Cc1ccc([C@@H]2C=C(C(=O)NCc3ccccc3)O[C@H](OCC)[C@H]2CCCO)cc1
Cc1nc2c(OCc3ccc(C(F)(F)F)cc3)cccn2c1N(C)Cc1cccs1
C=Cc1ccc(CC2(C)C(=O)Nc3ccc(Cl)cc32)cc1 (stereo not given)
COc1cc(/C=N/NS(=O)(=O)c2ccc3ccccc3c2)ccc1OCc1ccc(C(=O)O)cc1
COc1ccc(-c2nc3ccccc3nc2-c2ccccc2)cc1
O=C(NC1CC1)C1CCN(S(=O)(=O)c2cc([N+](=O)[O-])ccc2Cl)CC1
CCOC(=O)C1=C(C)NC(C)=C(C(=O)OCC)C1C(=O)OCC(=O)NCc1ccc(F)cc1
CC(=O)NC(C)(c1ccccc1)c1nc(-c2cc(F)cc(F)c2)cs1 (stereo not given)
C[n+]1cccc2c(Br)ccc([O-])c21
CCOC(=O)c1c(C)[nH]c(C(=O)C(C)OC(=O)c2ccc(NC(=O)CC#N)cc2)c1C (stereo not given)
CC(=O)NC(c1ccccc1)c1c(O)ccc2ccccc12 (stereo not given)
Cc1cccc(NC(=O)CNC(=O)CCc2nc3sc4c(c3c(=O)[nH]2)CCCC4)c1C
CCCCn1nnnc1C(c1cc2ccccc2o1)N1CCN(c2ncccc2C#N)CC1 (stereo not given)
O=c1cc(CN2CCN(S(=O)(=O)c3cccc(Cl)c3)CC2)c2ccc(O)cc2o1
CCOC(=O)c1ccc(NC(=O)c2c(N)n(Cc3ccccc3)c(=O)[nH]c2=O)cc1
CCOc1ccccc1NC(=O)C1COc2ccccc2O1 (stereo not given)

These compounds were tested against Rap guanine nucleotide exchange factor 4 (Homo sapiens) (UniProt Q8WZA2) (assay: Confirmatory qHTS for agonist of cAMP-regulated guanine nucleotide exchange factor 4 (EPAC2) (AID 1645884;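 also: nucleotide exchange releases bodipy-GDP from Rap1 and this lowers its fluorescence; % is scaled to controls: 0 for no effect and ±100 for the full control effect; nearly all actives have a fitted effect of over 65% in size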)). Details: EPAC2 GEF activity, Rap1B-BODIPY-GDP fluorescence; series mostly up to 154 µM.
Sequence of Rap guanine nucleotide exchange factor 4 (Homo sapiens) (Q8WZA2 whole entry, looked up): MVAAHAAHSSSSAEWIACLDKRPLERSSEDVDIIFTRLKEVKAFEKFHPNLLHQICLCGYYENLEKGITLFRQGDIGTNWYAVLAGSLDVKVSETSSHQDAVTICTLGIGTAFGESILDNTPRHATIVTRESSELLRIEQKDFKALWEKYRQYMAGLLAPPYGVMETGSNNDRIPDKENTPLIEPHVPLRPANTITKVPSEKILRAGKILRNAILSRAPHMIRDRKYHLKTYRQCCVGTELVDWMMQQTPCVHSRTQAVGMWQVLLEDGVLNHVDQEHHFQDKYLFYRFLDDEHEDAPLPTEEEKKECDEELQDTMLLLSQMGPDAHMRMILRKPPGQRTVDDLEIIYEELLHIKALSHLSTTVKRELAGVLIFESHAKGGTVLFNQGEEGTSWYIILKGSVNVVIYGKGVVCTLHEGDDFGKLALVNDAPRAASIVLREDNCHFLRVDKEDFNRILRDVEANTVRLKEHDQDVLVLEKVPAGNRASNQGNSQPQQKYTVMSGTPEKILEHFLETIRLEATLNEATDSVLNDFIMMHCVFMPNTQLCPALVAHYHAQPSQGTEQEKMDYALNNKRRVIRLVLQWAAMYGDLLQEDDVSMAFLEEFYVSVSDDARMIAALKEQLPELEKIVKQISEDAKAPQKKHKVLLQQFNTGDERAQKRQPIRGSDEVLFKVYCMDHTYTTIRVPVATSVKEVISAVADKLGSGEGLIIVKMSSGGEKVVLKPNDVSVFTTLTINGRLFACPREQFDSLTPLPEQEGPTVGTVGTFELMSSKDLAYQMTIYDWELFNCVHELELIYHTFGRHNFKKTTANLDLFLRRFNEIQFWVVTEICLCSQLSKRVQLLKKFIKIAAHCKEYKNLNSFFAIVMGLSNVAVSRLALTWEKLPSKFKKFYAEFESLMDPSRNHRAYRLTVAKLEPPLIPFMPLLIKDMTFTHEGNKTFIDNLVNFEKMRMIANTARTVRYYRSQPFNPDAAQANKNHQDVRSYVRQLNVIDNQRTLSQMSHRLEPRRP

Potency, inactive:
Cc1cc(NC2=CC(=O)C(=O)c3ccccc32)no1
Cc1cc(C)c(Cn2cnc3ccccc32)c(C)c1
CCN1CCN(c2ccc(S(=O)(=O)N3CCCCC3)cc2NC(=O)c2ccc([N+](=O)[O-])s2)CC1
Cc1cc(NC(=O)CS(=O)(=O)c2cn(Cc3cccc(Br)c3)c3ccccc23)no1
COc1ccc(CCN2C(=O)CSC2=Nc2ccc(C(C)C)cc2)cc1OC
CC(=O)C1=CCC(c2ccccc2Cl)N(S(=O)(=O)c2ccc(C)cc2)C1 (stereo not given)
CCOC(=O)C1=C(C)N=c2s/c(=C/c3ccc(OCC(=O)O)cc3)c(=O)n2C1c1ccc(F)cc1 (stereo not given)
CN(C)c1ccc(-c2[nH][nH]c(=O)c2NC(=O)c2ccc3ccccc3n2)cc1
CC(C)n1nccc1N(Cc1ccc(Cl)cc1)S(=O)(=O)c1ccccc1
CCN(CC1COc2ccccc2O1)C(=O)CN1C(=O)NC(C)(c2ccc(C)cc2)C1=O (stereo not given)
CCCCN(CCCC)C1=Nc2ccccc2N/C1=C(/C#N)C(=O)OCC
Cc1ccc(/C=C2/SC(=S)N(c3ccc(S(=O)(=O)Nc4nccs4)cc3)C2=O)cc1
COc1ccc(-c2nn3c(-c4cccc(C)c4)nnc3s2)cc1OC
Cc1ccccc1C(=O)Nc1ccccc1N1CCCCC1
CN(CC(=O)Nc1ccc(F)cc1)C(=O)c1cc(-c2ccco2)nc2ccccc12
Clc1cccc(-c2nc3ccc(Cl)cn3c2Cc2ccsc2)c1
Cc1ccc(SCc2cc(=O)c3c(=O)n(-c4ccccc4)[nH]c3[nH]2)cc1
CCCCC1CC2=C(C(=O)OC(C)(C)O2)C(c2ccc(Cl)cc2)O1 (stereo not given)
Cc1ccc(CN(Cc2ccco2)C(=O)c2ccccc2Br)o1
Cc1oc2ccc(O)c(CN3CCCCC3)c2c1C(=O)Nc1cccc(C(F)(F)F)c1
COc1cc(NC(=O)c2ccccc2NS(=O)(=O)c2ccc(Cl)s2)cc(OC)c1
C#Cc1ccc([C@@H]2C=C(C(=O)NCc3ccccc3)O[C@H](OCC)[C@H]2CCCO)cc1
Cc1nc2c(OCc3ccc(C(F)(F)F)cc3)cccn2c1N(C)Cc1cccs1
COc1cc(/C=N/NS(=O)(=O)c2ccc3ccccc3c2)ccc1OCc1ccc(C(=O)O)cc1
COc1ccc(-c2nc3ccccc3nc2-c2ccccc2)cc1
O=C(NC1CC1)C1CCN(S(=O)(=O)c2cc([N+](=O)[O-])ccc2Cl)CC1
CCOC(=O)C1=C(C)NC(C)=C(C(=O)OCC)C1C(=O)OCC(=O)NCc1ccc(F)cc1
CC(=O)NC(C)(c1ccccc1)c1nc(-c2cc(F)cc(F)c2)cs1 (stereo not given)
C[n+]1cccc2c(Br)ccc([O-])c21
CCOC(=O)c1c(C)[nH]c(C(=O)C(C)OC(=O)c2ccc(NC(=O)CC#N)cc2)c1C (stereo not given)
Cc1cccc(NC(=O)CNC(=O)CCc2nc3sc4c(c3c(=O)[nH]2)CCCC4)c1C
O=c1cc(CN2CCN(S(=O)(=O)c3cccc(Cl)c3)CC2)c2ccc(O)cc2o1
CCOC(=O)c1ccc(NC(=O)c2c(N)n(Cc3ccccc3)c(=O)[nH]c2=O)cc1
CCOc1ccccc1NC(=O)C1COc2ccccc2O1 (stereo not given)

activation, inactive:
Nc1ccc(S(=O)(=O)Nc2nccs2)cc1N=Nc1ccccc1[N+](=O)[O-] 0% [at 17.1 µM, percent relative to cAMP agonist control]
O=C(O)c1ccc(N=N/C(=N\Nc2ccc(C(=O)O)cc2)c2ccccc2)cc1 -13% [at 17.1 µM, percent relative to cAMP agonist control]
Cc1ccc(S(=O)(=O)/N=C2\C=C(NS(=O)(=O)c3ccccc3)C(=O)c3ccccc32)c(C)c1 5.26% [at 17.1 µM, percent relative to cAMP agonist control]
C=Cc1ccc(CC2(C)C(=O)Nc3ccc(Cl)cc32)cc1 (stereo not given) 9.02% [at 17.1 µM, percent relative to cAMP agonist control]
CC(=O)NC(c1ccccc1)c1c(O)ccc2ccccc12 (stereo not given) 2.11% [at 17.1 µM, percent relative to cAMP agonist control]
CCCCn1nnnc1C(c1cc2ccccc2o1)N1CCN(c2ncccc2C#N)CC1 (stereo not given) 8.35% [at 17.1 µM, percent relative to cAMP agonist control]
